The results in this text go back to PubChem BioAssay (Tox21).

Assay [1] has as its target Estrogen receptor beta (Homo sapiens) (UniProt Q92731). In words: qHTS assay to identify small molecule antagonists of the estrogen receptor beta (ER-beta) signaling pathway (AID 1259378; active means well fitted inhibition curve with a large enough effect in the signal ratio in the repeat runs, not every such curve was filed as active; the % refers to the signal ratio). A digest of the protocol:
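ER-beta-UAS-bla HEK293T cells in 2% charcoal-stripped FBS medium treated with compound plus 1nM final 17-beta-estradiol for 16 hr at 37C. Beta-lactamase reporter read by FRET substrate fluorescence after 2 hours at room temperature.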

A short description of assay [2]: qHTS assay to identify small molecule agonists of the androgen receptor (AR) signaling pathway in the presence of an antagonist - cell viability counter screen (AID 1259379). Further: nearly all actives have a fitted effect of over 25% in size. Further: potency means the concentration at half of the fitted maximal effect. The method, boiled down: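 Counter screen for cell viability run in parallel with the AR agonist-mode luciferase assay. MDA-kb2 cells were co-treated with nilutamide (3.0uM final) and compounds, then incubated 16 hr at 37C, and CellTiter-Fluor fluorescence was measured.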

Assay [3] is described as follows: qHTS assay to identify small molecule antagonists of the estrogen receptor beta (ER-beta) signaling pathway - cell viability counter screen (AID 1259382). Further: series mostly up to about 92 µM; nearly all actives have a fitted effect of over 55% in size. A digest of the protocol:
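HEK293T ER-beta-UAS-bla, 2% charcoal-stripped FBS; compounds + 1nM E2 16 hr 37C; CellTiter-Glo luminescence, 30 min RT.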
(qHTS replaces the single test concentration by a dilution series.)

A short description of assay [4]: qHTS assay to identify small molecule agonists or antagonists of the thyroid stimulating hormone receptor (TSHR) signaling pathway - wild type cell line counter screen (AID 1259384; calls by dose curve). The method, boiled down: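 Wild-type Hek293 cells, 800/well, 18 h at 37C, then compound with Ro20-1724 for 30 min RT. cAMP by HTRF (cAMP-d2/anti-cAMP cryptate), 1 h RT, fluorescence read. 15 concentrations, triplicates.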

For assay [5], the target named is Thyrotropin receptor (Homo sapiens) (UniProt P16473). Briefly: qHTS assay to identify small molecule antagonists of the thyroid stimulating hormone receptor (TSHR) signaling pathway (AID 1259385; calls by dose curve; further: nearly all actives have a fitted effect of over 20% in size). A digest of the protocol: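 TSHR-HEK293 cells (800/well) plated 18 h, then compounds with Ro20-1724 and TSH at 1.5 ng/mL final, 30 min at room temperature. cAMP quantified by HTRF (cAMP-d2/anti-cAMP-cryptate, 1 h); 15 concentrations in triplicate.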

Assay [6] concerns the target Progesterone receptor (Homo sapiens) (UniProt P06401). In words: qHTS assay to identify small molecule agonists of the progesterone receptor (PR) signaling pathway (AID 1346784; calls by dose curve; further: nearly all actives have a fitted effect of over 30% in size). A digest of the protocol:
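Cells (PR-UAS-bla HEK 293T, GripTite) were plated in assay medium containing 2% charcoal-stripped FBS and incubated 6 hr. Test compounds in DMSO were added for 16 hr at 37C. FRET substrate was then loaded for 2 hr at room temperature before fluorescence reading.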

Assay [7] has the same target. Briefly: qHTS assay to identify small molecule antagonists of the progesterone receptor (PR) signaling pathway (AID 1346795; active means well fitted inhibition curve with a large enough effect in the signal ratio in the repeat runs, not every such curve was filed as active; the % refers to the signal ratio). The method, boiled down: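 Antagonist mode: compounds tested against 1 nM (final) promegestone stimulation in HEK293T cells expressing PR-UAS-bla reporter, 16 hr at 37C, 5% CO2; beta-lactamase activity detected via B/G FRET substrate after 2 hr at room temperature.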

Assay [8] can be described thus: qHTS assay to identify small molecule antagonists of the progesterone receptor (PR) signaling pathway - cell viability counter screen (AID 1346798). Further: series mostly up to about 92 µM; nearly all actives have a fitted effect of over 50% in size. A digest of the protocol:
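Counter screen for cytotoxicity: viability of PR-UAS-bla HEK293T cells was measured with CellTiter-Glo luminescence following 16 hr compound exposure in the presence of R5020.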

Assay [9] can be described thus: qHTS assay to identify small molecule agonists of the progesterone receptor (PR) signaling pathway - cell viability counter screen (AID 1346799; calls by dose curve; further: nearly all actives have a fitted effect of over 45% in size). The method, boiled down: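 Cells (PR-UAS-bla HEK293T) are plated at 3,000/well in 2% charcoal-stripped FBS medium, rested 6 hr, dosed and incubated 16 hr at 37C. CellTiter-Glo is then added and luminescence measured after 30 min at room temperature.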

Assay [10] in a line: qHTS assay to identify small molecule antagonists of the TGF-beta/Smad signaling pathway - cell viability counter screen (AID 1346824). Further: nearly all actives have a fitted effect of over 50% in size. The method, boiled down:
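SBE-bla HEK 293T cells, incubated overnight, then compound plus 0.25 ng/mL TGF-beta1 (stock added) for 5 hr at 37 C. Viability was read in the same wells by CellTiter-Glo luminescence after 30 min at room temperature.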

Assay [11] is described as follows: qHTS assay to identify small molecule agonists of the TGF-beta/Smad signaling pathway - cell viability counter screen (AID 1346829). Further: top concentration of the series differs between compounds; nearly all actives have a fitted effect of over 45% in size. The method, boiled down: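 Compound-treated SBE-bla HEK 293T cells (5 hr, 37 C) were assessed for viability with CellTiter-Glo in parallel with the reporter read.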
Assay [12] in a line: qHTS assay to identify small molecule agonists of the TGF-beta/Smad signaling pathway (AID 1346859; active means well fitted activation curve with a large enough effect in the signal ratio in the repeat runs, not every such curve was filed as active; the % refers to the signal ratio; further: series mostly up to about 77 µM). A digest of the protocol:
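Reporter line: HEK 293T with stably integrated SBE-controlled beta-lactamase. Compound exposure lasts 5 hr at 37 C and 5% CO2; substrate loading follows for 2 hr at room temperature, with emission read at 460 and 530 nm.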

In assay [13] the target is Thyrotropin-releasing hormone receptor (Homo sapiens) (UniProt P34981). In words: qHTS assay to identify small molecule antagonists of the thyrotropin-releasing hormone receptor (TRHR) signaling pathway (AID 1346877; active means well fitted inhibition curve with a large enough effect in the repeat runs, not every such curve was filed as active; further: series mostly up to about 51 µM). The method, boiled down: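 Human TRHR in HEK293 cells; inhibition of the intracellular calcium rise triggered by 1 nM TRH was followed by fluorescence over 3 min. Compounds were run at 15 concentrations, three replicates each.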

For assay [14] the target is unchanged. Briefly: qHTS assay to identify small molecule agonists of the thyrotropin-releasing hormone receptor (TRHR) signaling pathway (AID 1346891; calls by dose curve;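 further: HEK293 cells expressing TRHR with calcium dye readout; series mostly up to about 58 µM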). The method, boiled down: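 Cells: TRHR-Hek293, seeded and incubated 18 h. Dye loading: 2 h at 37 °C. Compound added from DMSO stock by pin tool. Read-out: kinetic calcium fluorescence over 3 min.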
Assay [15] can be described thus: Caspase-3/7 induction in HepG2 cells by small molecules, qHTS assay (AID 1346978). Further: nearly all actives have a fitted effect of over 15% in size. The method, boiled down:
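Wild-type HepG2 cells, 2,000/well, settled 5 hr at 37 C and 5% CO2, then compound-treated for 17 hr; caspase-3/7 activity read by luminescent Caspase-Glo 3/7 after 30 min at room temperature.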

A short description of assay [16]: qHTS assay to identify small molecule agonists of the estrogen receptor beta (ER-beta) signaling pathway - cell viability counter screen (AID 1259380). Further: nearly all actives have a fitted effect of over 30% in size. Further: potency means the concentration at half of the fitted maximal effect. The method, boiled down:
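In this qHTS counter screen, HEK293T cells carrying an ER-beta/UAS beta-lactamase reporter, grown in 2% charcoal-stripped FBS, received compound for 16 hr; ATP-based CellTiter-Glo luminescence was then read after 30 min at room temperature.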

The target of assay [17] is Androgen receptor (Homo sapiens) (UniProt P10275). In words: qHTS assay to identify small molecule agonists of the androgen receptor (AR) signaling pathway in the presence of an antagonist (AID 1259381; calls by dose curve; further: nearly all actives have a fitted effect of over 15% in size; further: potency means the concentration at half of the fitted maximal effect). A digest of the protocol: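 AR antagonist background: nilutamide 3.0uM final. Cell line: MDA-kb2, MMTV-driven luciferase, responsive to both AR and GR. Exposure 16hr, 37C, no CO2; ONE-Glo luminescence.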

Assay [18] deals with Estrogen receptor (Homo sapiens) (UniProt P03372). In words: qHTS assay to identify small molecule agonists of the estrogen receptor alpha (ER-alpha) signaling pathway in the presence of an antagonist (AID 1259383; calls by dose curve; further: top concentration of the series differs between compounds; nearly all actives have a fitted effect of over 15% in size). A digest of the protocol:
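ER-alpha agonism measured under antagonist challenge: 10.0nM ICI-182,780 (final) plus compound, 15 concentrations, 22hr, VM7Luc4E2 ERE-luciferase cells. Read by luminescence.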

A short description of assay [19]: qHTS assay to identify small molecule agonists of the estrogen receptor alpha (ER-alpha) signaling pathway in the presence of an antagonist - cell viability counter screen (AID 1259386).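 Further: series mostly up to about 92 µM; cells exposed to compounds for 22 h at 37 °C before the viability read; nearly all actives have a fitted effect of over 30% in size.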 A digest of the protocol:
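Steps: 5-day stripped-FBS culture; seed and incubate 24hr; add ICI-182,780 (10.0nM final); pin 15-point compound titration; incubate 22hr at 37C; add CellTiter-Fluor at 21hr; read fluorescence.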

The nature of assay [20]: Human pregnane X receptor (PXR) small molecule agonists, qHTS cell viability counter screen (AID 1346977). Further: nearly all actives have a fitted effect of over 50% in size. A digest of the protocol:
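Cytotoxicity counter screen run in the same wells as the PXR luciferase assay, using PXR-Luc HepG2 cells in charcoal-stripped serum medium. Viability: CellTiter-Fluor fluorescence after 24hr compound treatment.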

Results filed as inconclusive are left out. Active and inactive are the calls of the source. Unless noted, the call rests on the fitted dose curve; in most records, active means well fitted curve in the direction sought with a large enough effect in the repeat runs; inconclusive means weak or mixed curves; inactive means no such curve, though single readings can be large; an effect the other way counts as inactive or inconclusive.

Sequence of Thyrotropin-releasing hormone receptor (Homo sapiens) (P34981 whole entry, looked up): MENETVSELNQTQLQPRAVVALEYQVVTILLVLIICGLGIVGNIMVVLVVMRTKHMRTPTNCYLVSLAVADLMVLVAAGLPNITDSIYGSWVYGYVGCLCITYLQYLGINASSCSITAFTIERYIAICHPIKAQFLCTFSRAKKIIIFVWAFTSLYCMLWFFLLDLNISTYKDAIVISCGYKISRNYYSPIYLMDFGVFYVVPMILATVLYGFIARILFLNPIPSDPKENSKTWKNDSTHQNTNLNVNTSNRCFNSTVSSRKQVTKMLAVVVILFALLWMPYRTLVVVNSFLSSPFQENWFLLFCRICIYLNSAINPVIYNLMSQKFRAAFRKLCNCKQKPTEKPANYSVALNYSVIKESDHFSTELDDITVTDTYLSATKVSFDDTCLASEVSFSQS
Sequence of Thyrotropin receptor (Homo sapiens) (P16473 whole entry, looked up): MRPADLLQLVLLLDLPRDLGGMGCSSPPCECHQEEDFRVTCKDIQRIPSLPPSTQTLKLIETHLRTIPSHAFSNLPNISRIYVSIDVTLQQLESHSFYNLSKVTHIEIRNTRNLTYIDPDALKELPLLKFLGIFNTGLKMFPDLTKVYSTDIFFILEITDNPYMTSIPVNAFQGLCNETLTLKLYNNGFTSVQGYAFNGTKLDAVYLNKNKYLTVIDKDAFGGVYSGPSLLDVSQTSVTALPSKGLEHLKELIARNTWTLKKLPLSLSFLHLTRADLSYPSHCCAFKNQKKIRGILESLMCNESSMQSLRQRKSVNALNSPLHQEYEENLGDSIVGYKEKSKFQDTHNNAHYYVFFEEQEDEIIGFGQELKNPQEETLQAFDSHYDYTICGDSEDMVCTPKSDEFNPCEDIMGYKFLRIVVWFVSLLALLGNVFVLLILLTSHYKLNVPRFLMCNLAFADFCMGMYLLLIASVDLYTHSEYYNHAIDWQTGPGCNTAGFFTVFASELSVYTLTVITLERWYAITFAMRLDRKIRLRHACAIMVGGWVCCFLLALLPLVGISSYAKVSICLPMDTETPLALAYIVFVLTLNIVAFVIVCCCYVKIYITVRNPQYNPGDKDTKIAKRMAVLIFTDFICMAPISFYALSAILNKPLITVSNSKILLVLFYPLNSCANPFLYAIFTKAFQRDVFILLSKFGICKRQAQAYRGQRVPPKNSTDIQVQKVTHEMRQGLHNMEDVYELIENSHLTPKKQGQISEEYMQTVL
Sequence of Progesterone receptor (Homo sapiens) (P06401 whole entry, looked up): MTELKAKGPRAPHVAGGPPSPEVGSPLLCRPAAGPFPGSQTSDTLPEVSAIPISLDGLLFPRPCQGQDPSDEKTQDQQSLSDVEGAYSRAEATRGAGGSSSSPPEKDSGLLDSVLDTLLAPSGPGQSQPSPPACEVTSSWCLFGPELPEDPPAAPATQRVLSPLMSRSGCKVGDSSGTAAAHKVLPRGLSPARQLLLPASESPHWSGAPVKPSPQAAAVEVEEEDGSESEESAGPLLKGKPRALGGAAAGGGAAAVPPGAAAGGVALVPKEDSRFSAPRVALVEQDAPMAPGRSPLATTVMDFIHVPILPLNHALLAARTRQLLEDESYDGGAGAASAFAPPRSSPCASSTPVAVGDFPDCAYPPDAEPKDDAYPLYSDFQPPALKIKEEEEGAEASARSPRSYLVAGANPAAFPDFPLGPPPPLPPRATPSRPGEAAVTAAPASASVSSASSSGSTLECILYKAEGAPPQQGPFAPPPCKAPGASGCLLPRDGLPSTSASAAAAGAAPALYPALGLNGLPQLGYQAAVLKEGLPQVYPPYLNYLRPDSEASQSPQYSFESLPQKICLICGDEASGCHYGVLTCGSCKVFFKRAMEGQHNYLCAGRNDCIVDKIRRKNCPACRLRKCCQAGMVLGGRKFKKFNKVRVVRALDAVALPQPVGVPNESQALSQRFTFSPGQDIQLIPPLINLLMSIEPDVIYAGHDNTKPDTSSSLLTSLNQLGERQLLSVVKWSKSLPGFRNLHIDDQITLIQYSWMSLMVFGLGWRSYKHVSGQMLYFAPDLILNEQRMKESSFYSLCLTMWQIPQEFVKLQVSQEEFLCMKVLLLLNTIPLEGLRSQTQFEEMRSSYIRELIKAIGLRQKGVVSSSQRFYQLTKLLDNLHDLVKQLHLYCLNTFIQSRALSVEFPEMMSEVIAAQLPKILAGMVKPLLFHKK
Sequence of Estrogen receptor (Homo sapiens) (P03372 whole entry, looked up): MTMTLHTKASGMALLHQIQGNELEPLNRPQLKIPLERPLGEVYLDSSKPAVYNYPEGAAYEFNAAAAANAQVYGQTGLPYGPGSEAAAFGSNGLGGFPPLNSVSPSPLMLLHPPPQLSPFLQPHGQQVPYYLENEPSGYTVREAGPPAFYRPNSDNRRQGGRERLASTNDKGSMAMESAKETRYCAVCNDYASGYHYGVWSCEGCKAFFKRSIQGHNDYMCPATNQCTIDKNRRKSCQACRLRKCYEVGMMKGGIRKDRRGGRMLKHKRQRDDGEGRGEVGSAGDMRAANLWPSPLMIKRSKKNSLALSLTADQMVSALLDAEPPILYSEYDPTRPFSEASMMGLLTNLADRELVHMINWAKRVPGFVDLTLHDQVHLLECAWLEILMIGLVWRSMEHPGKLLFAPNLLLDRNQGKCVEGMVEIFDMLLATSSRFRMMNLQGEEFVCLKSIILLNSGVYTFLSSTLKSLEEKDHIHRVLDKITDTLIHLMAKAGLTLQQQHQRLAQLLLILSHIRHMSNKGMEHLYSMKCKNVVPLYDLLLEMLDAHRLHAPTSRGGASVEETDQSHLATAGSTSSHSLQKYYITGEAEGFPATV
Sequence of Androgen receptor (Homo sapiens) (P10275 whole entry, looked up): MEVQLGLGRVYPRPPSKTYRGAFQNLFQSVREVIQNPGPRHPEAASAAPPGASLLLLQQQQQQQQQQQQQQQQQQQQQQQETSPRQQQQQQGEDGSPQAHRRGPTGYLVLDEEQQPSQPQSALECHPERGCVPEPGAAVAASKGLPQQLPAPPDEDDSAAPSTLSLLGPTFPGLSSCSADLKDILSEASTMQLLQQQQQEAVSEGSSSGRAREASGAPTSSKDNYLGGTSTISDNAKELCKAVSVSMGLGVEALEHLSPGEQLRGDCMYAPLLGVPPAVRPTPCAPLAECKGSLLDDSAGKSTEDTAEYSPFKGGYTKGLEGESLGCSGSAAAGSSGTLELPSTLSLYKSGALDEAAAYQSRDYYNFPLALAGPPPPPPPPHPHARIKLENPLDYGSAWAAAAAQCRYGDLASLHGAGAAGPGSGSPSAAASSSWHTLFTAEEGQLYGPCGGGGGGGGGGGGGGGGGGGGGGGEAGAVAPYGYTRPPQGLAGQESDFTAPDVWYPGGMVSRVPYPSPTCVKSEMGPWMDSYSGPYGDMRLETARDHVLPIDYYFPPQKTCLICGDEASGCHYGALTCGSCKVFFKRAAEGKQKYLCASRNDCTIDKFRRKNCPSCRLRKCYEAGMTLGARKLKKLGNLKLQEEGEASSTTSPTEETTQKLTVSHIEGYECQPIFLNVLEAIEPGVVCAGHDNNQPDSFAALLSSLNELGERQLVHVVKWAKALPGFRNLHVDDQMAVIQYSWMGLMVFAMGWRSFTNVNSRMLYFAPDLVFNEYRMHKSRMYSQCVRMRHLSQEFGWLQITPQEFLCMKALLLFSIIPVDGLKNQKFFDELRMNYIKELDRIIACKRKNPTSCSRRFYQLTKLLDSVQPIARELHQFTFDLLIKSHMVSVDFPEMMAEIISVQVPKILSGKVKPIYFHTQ
Sequence of Estrogen receptor beta (Homo sapiens) (Q92731 whole entry, looked up): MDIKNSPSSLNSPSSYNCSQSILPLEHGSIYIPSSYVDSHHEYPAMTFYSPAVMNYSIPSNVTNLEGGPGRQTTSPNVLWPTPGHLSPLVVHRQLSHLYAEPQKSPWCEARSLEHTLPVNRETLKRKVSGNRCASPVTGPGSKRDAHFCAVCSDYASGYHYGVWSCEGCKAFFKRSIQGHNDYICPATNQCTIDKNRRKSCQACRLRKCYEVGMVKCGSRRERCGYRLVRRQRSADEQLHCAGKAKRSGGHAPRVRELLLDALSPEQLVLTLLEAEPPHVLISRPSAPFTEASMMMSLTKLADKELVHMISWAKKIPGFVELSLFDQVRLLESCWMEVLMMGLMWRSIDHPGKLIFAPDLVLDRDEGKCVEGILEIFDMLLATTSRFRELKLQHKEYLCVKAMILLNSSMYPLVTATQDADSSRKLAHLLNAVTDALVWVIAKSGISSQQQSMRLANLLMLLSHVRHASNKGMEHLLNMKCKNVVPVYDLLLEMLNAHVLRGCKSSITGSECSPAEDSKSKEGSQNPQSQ

Consider `CC(=O)OC1(c2ccccc2)CCN(CCc2ccccc2)CC1`, for which the Potency result in [1], in [3], in [5], in [6], in assay [7] and in [8] was “inactive” throughout. Besides, the Potency entry in [9], in assay [10], in [11], in assay [13], in assay [14] and in [15] was “inactive” throughout. In addition, in assay [2], the Potency was 70.3 µM (active). The outcome in [4] and in assay [12] was inactive.

Turning to `COP(=S)(OC)Oc1cc(Cl)c(Br)cc1Cl`, the Potency result in assay [2], in assay [16], in assay [17], in assay [3], in assay [18] and in assay [19] was “inactive” in each case. Further, the Potency result in assay [6], in [10], in assay [11], in assay [13], in assay [14] and in [15] was “inactive” throughout. Moreover, the outcome in assay [4] and in [12] was inactive.

Take `N#Cc1ccc(O)cc1`: the Potency result in assay [2], in assay [16], in assay [17], in assay [3], in assay [18] and in [5] was “inactive” throughout. The Potency result in assay [19], in assay [6], in assay [7], in [8], in assay [9] and in assay [10] was “inactive” each time. Further, the Potency result in [11], in assay [13], in assay [14], in assay [20] and in [15] was “inactive” in each case. Moreover, the result in [4] and in assay [12] was inactive.

In the case of `CCCCCCCCCCBr`, the Potency result in assay [1], in assay [2], in [16], in [18], in [19] and in assay [6] was “inactive” in each case. Besides, the Potency entry in assay [7], in assay [8], in assay [11], in assay [13], in assay [14] and in assay [20] was “inactive” each time. In addition, the Potency result in assay [15] is “inactive”. In assay [12], the call was inactive.

As for `CCC(C)(C)C(=O)OC1=C(c2ccc(Cl)cc2Cl)C(=O)OC12CCCCC2`, the Potency result in assay [2], in assay [16], in assay [17], in assay [3], in assay [18] and in assay [5] was “inactive” throughout. For the same molecule, the Potency result in assay [19], in [6], in assay [7], in [9], in [10] and in [14] was “inactive” throughout. Moreover, the Potency result in assay [20] and in assay [15] was “inactive” each time. Further, the molecule was called inactive in assay [4] and in [12].

Regarding `CC1(C)CC/C(=C/c2ccc(Cl)cc2)C1(O)Cn1cncn1` (centres undefined), the Potency entry in [2], in [3], in assay [18], in assay [19], in [10] and in [11] was “inactive” in each case. Moreover, the Potency entry in assay [13], in assay [14], in [20] and in [15] was “inactive” in each case. Further, the figures for the Potency in assay [16] and in [17] were 6.08 µM (active) and 17.1 µM (active), respectively. Besides, the call in assay [4] was inactive.

As for `CC(Cl)CN(C)C` (centres undefined), the Potency entry in assay [2], in assay [16], in [17], in assay [3], in assay [18] and in assay [5] was “inactive” throughout. The Potency entry in assay [19], in [6], in [7], in assay [8], in [9] and in [11] was “inactive” each time. The Potency entry in assay [13], in [14], in [20] and in assay [15] was “inactive” each time. Besides, the result in [4] and in [12] was inactive.
